Laboratory results taken from PubChem BioAssay (NCI).
Compounds without any hit were thinned out: in the full panel of roughly 79,000, 15% have a hit. Activity calls are given as the source filed them. No stated cut-off is given here; in the data, active means growth inhibition above about 70%; inactive means the rest.

Experiments:
[1] = NCI Yeast Anticancer Drug Screen. Data for the rad50 strain (AID 155);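 further: 0% = growth of vehicle-only cultures of the same strain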; conditions: S. cerevisiae rad50 strain growth inhibition, active compounds read high
Outline: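 Growth of the mutant yeast was measured after compound exposure and referenced to vehicle-treated cultures.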

[2] = NCI Yeast Anticancer Drug Screen. Data for the mec2-1 strain (AID 157); conditions: S. cerevisiae mec2-1 strain, active compounds read high
Outline: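 Strain: mec2-1 (DNA repair/cell cycle alteration). Compound exposure, then growth measured; inhibition expressed relative to vehicle.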

[3] = NCI Yeast Anticancer Drug Screen. Data for the sgs1 mgt1 strain (AID 161);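 further: 0% = growth of cultures given vehicle only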; conditions: S. cerevisiae sgs1 mgt1 strain, active compounds read high
Outline: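 Mutant yeast exposed to compound; growth scored against vehicle-only wells.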

[4] = NCI Yeast Anticancer Drug Screen. Data for the cln2 rad14 strain (AID 165);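 further: 0% = growth equal to vehicle treated cultures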; conditions: S. cerevisiae cln2 rad14 strain, active compounds read high
Outline: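 Compounds are applied to the cln2 rad14 yeast strain, and growth is then compared with that of vehicle-treated cultures to give inhibition.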

[5] = NCI Yeast Anticancer Drug Screen. Data for the bub3 strain (AID 167); conditions: S. cerevisiae bub3 mutant strain, active compounds read high
Outline: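 Whole-cell yeast assay. The mutant strain was incubated with compounds, and growth inhibition was determined by comparison with vehicle-treated cells.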

[6] = NCI Yeast Anticancer Drug Screen. Data for the mlh1 rad18 strain (AID 175); conditions: S. cerevisiae mlh1 rad18 strain growth inhibition, active compounds read high
Outline: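 Read-out is yeast growth inhibition, calculated against vehicle-only controls. The compound was applied to a strain engineered with DNA damage repair alterations.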

[7] = at 5.0 µM (retest, dose inferred, filed as 0.5)
[8] = at 50.0 µM (retest, dose inferred, filed as 5.0)

Measured: growth inhibition

C/C=C/C=C1\C=Cc2c(C(=O)OC)coc(=O)c21
active: [1]; [8] 85% | [1]; at 50.0 µM 92% | [2]; [8] 91% | [2]; at 50.0 µM 94.2% | [3]; [8] 85% | [3]; at 50.0 µM 76.3% | [4]; [8] 76% | [5]; [8] 96% | [5]; at 50.0 µM 94% | [6]; [8] 97% | [6]; at 50.0 µM 95%
inactive: [1]; [7] -9% | [2]; [7] 14% | [3]; [7] 7% | [4]; [7] -9% | [4]; at 50.0 µM 62.8% | [5]; [7] 15% | [6]; [7] 14%

CCN1CCC(O)(/C=C/c2ccc(Cl)c(Cl)c2)C(C(=O)/C=C/c2ccc(Cl)c(Cl)c2)C1 (centres undefined)
active: [1]; [7] 99% | [1]; [8] 99% | [1]; at 50.0 µM 99% | [2]; [7] 99% | [2]; [8] 100% | [2]; at 50.0 µM 99.4% | [3]; [7] 99% | [3]; [8] 100% | [3]; at 50.0 µM 99.5% | [4]; [7] 99% | [4]; [8] 99% | [4]; at 50.0 µM 97.8% | [6]; [7] 99% | [6]; [8] 97% | [6]; at 50.0 µM 98.9%

CCCCCCC/C=C/C(=O)OC1C(OC2C(OC(CCCCCCC)CC(=O)OC(CCCCCCC)CC(=O)O)OC(C)C(O)C2O)OC(C)C(O)C1O (centres undefined)
active: [1]; [8] 70% | [1]; at 50.0 µM 91.5% | [2]; at 50.0 µM 81.8% | [3]; at 50.0 µM 92.7% | [4]; at 50.0 µM 90.1% | [5]; [8] 94% | [5]; at 50.0 µM 90% | [6]; [8] 95% | [6]; at 50.0 µM 89.5%
inactive: [1]; [7] -18% | [2]; [7] -37% | [2]; [8] 57% | [3]; [7] -27% | [3]; [8] 62% | [4]; [7] -40% | [4]; [8] 68% | [5]; [7] -42% | [6]; [7] -34%

CCC(CO)Nc1nc2ccc(Br)cc2c2ccccc12 (centres undefined)
active: [1]; [8] 82% | [1]; at 50.0 µM 76% | [3]; [8] 95% | [3]; at 50.0 µM 86% | [5]; [8] 84% | [6]; [8] 96% | [6]; at 50.0 µM 93.9%
inactive: [1]; [7] 15% | [2]; [7] 4% | [2]; [8] 59% | [2]; at 50.0 µM 49.5% | [3]; [7] 5% | [4]; [7] 0% | [4]; [8] 56% | [4]; at 50.0 µM 66% | [5]; [7] 2% | [5]; at 50.0 µM 63.6% | [6]; [7] 8%

CN(C)C(=S)/N=c1\ss/c(=N\C(=S)N(C)C)n1-c1cccc(Cl)c1
inactive: [1]; [7] 6% | [1]; [8] 8% | [2]; [7] 15% | [2]; [8] 2% | [3]; [7] 4% | [3]; [8] 12% | [4]; [7] 4% | [4]; [8] -13% | [5]; [7] 3% | [5]; [8] -4% | [6]; [7] 5% | [6]; [8] 3%
active: [1]; at 50.0 µM 95.9% | [2]; at 50.0 µM 95.2% | [3]; at 50.0 µM 94% | [4]; at 50.0 µM 80.8% | [5]; at 50.0 µM 96.2% | [6]; at 50.0 µM 94.2%

CCN(CC)CCCC(C)Nc1cc(O)c2c(c1O)C(=O)c1ccccc1C2=O (centres undefined)
inactive: [4]; [7] 53%
active: [1]; [7] 96% | [1]; [8] 98% | [1]; at 50.0 µM 98.8% | [2]; [7] 95% | [2]; [8] 99% | [2]; at 50.0 µM 98.5% | [3]; [7] 98% | [3]; [8] 99% | [3]; at 50.0 µM 98.8% | [4]; [8] 98% | [4]; at 50.0 µM 97.2% | [5]; [7] 95% | [5]; [8] 98% | [5]; at 50.0 µM 97.8% | [6]; [7] 94% | [6]; [8] 98% | [6]; at 50.0 µM 98.8%

O=[N+]([O-])c1ccc(S)c(Cl)c1
active: [1]; [8] 95% | [1]; at 50.0 µM 95.5% | [2]; [8] 95% | [2]; at 50.0 µM 87.7% | [3]; [8] 95% | [3]; at 50.0 µM 90.3% | [5]; [8] 95% | [5]; at 50.0 µM 87.2% | [6]; [8] 95% | [6]; at 50.0 µM 93.5%
inactive: [1]; [7] 16% | [2]; [7] 20% | [3]; [7] 28% | [4]; [7] 0% | [4]; [8] 55% | [4]; at 50.0 µM 52.6% | [5]; [7] 14% | [6]; [7] 45%

COc1ccc(C2=C(Cl)C(=O)N(c3ccccc3Cl)C(=O)C2(Cl)Cl)cc1
active: [1]; [8] 96% | [1]; at 50.0 µM 92.7% | [2]; [8] 95% | [2]; at 50.0 µM 98.7% | [3]; [8] 97% | [3]; at 50.0 µM 97.5% | [4]; [8] 96% | [4]; at 50.0 µM 71.5% | [5]; [8] 97% | [5]; at 50.0 µM 97.1% | [6]; [8] 80% | [6]; at 50.0 µM 97.4%
inactive: [1]; [7] 19% | [2]; [7] -1% | [3]; [7] 17% | [4]; [7] -5% | [5]; [7] 0% | [6]; [7] 17%

Cc1cc([N+](=O)[O-])cc(C)c1OC(=O)Nc1c(Cl)cccc1Cl
active: [3]; [8] 71%
inactive: [1]; [7] 37% | [1]; [8] 37% | [1]; at 50.0 µM 31.6% | [2]; [7] 30% | [2]; [8] 45% | [2]; at 50.0 µM 22.1% | [3]; [7] 46% | [3]; at 50.0 µM 55.4% | [4]; [7] 32% | [4]; [8] 36% | [4]; at 50.0 µM 22.1% | [5]; [7] 24% | [5]; [8] 68% | [5]; at 50.0 µM 23.1% | [6]; [7] 48% | [6]; [8] 56% | [6]; at 50.0 µM 24.1%

COc1cc(-c2nn3c(=O)n(-c4ccc(Cl)cc4)c(=O)nc3s2)cc(OC)c1OC
inactive: [1]; [7] 6% | [1]; [8] -2% | [1]; at 50.0 µM 30.8% | [2]; [7] 0% | [2]; [8] 18% | [2]; at 50.0 µM -0.6% | [3]; [7] 1% | [3]; [8] 4% | [3]; at 50.0 µM 20.9% | [4]; [7] 7% | [4]; [8] -7% | [4]; at 50.0 µM 24% | [6]; [7] -2% | [6]; [8] 3% | [6]; at 50.0 µM 2.35%
